Experimental data from PubChem BioAssay AID1159580 (chemical genetic matrix, 2015).
Where “and” joins values, the source holds several entries; their conditions need not be identical. Identical values can stand only once. About 2,000 (36%) of roughly 5,500 compounds were called active. Roughly 18% stayed inconclusive and do not appear here. No stated cut-off is given here; in the data, active means normalized growth mostly below about 0.91 (no sharp cut-off); inconclusive means no clear call, values can overlap the other calls; inactive means mostly above about 0.92. The list shows a part of the results.

Test: chemical genetic growth profiling, strain panel (AID 1159580);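 further: tested at 20 µM; growth read once vehicle control cultures reached saturation at 30 °C; 1 = growth at the plate median or of vehicle wells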
Conditions: S. cerevisiae deletion strains, growth OD

Measured: normalized growth

COc1cc(NS(=O)(=O)c2ccc(N)cc2)nc(OC)n1
inactive: locus YAL021C, strain ccr4, stronger effect = lower value 0.976 | locus YAL026C, strain drs2, stronger effect = lower value 0.982 | locus YAL030W, strain snc1, stronger effect = lower value 0.976 | locus YBL061C, strain skt5, stronger effect = lower value 0.97 | locus YBR009C, strain hhf1, stronger effect = lower value 0.977 | locus YBR021W, strain FUR4, stronger effect = lower value 0.983 | locus YBR023C, strain chs3, stronger effect = lower value 0.977 | locus YBR171W, strain sec66, stronger effect = lower value 0.968 | locus YBR229C, strain ROT2, stronger effect = lower value 0.987 | locus YBR231C, strain swc5, stronger effect = lower value 0.971 | locus YBR279W, strain paf1, stronger effect = lower value 0.961 | locus YCL011C, strain gbp2, stronger effect = lower value 0.986 | locus YCL016C, strain dcc1, stronger effect = lower value 0.978 | locus YCL029C, strain bik1, stronger effect = lower value 0.978 | locus YCL061C, strain MRC1, stronger effect = lower value 0.97 | locus YCL069W, strain vba3, stronger effect = lower value 0.985 | locus YCR088W, strain abp1, stronger effect = lower value 0.962 | locus YDL005C, strain med2, stronger effect = lower value 0.979 | locus YDL035C, strain GPR1, stronger effect = lower value 0.976 | locus YDL040C, strain nat1, stronger effect = lower value 0.963 | locus YDL074C, strain BRE1, stronger effect = lower value 0.995 | locus YDL101C, strain DUN1, stronger effect = lower value 0.985 | locus YDL134C, strain PPH21, stronger effect = lower value 0.968 | locus YDL185W, strain tfp1, stronger effect = lower value 0.982 | locus YDL192W, strain arf1, stronger effect = lower value 0.984 | locus YDR001C, strain nth1, stronger effect = lower value 0.978 | locus YDR069C, strain doa4, stronger effect = lower value 0.957 | locus YDR101C, strain arx1, stronger effect = lower value 0.999 | locus YDR137W, strain rgp1, stronger effect = lower value 0.984 | locus YDR150W, strain NUM1, stronger effect = lower value 0.999 | locus YDR159W, strain sac3, stronger effect = lower value 0.933 | locus YDR162C, strain NBP2, stronger effect = lower value 0.98 | locus YDR195W, strain ref2 0.942 | locus YDR297W, strain sur2, stronger effect = lower value 0.983 | locus YDR318W, strain mcm21, stronger effect = lower value 0.989 | locus YDR334W, strain swr1, stronger effect = lower value 0.974 | locus YDR335W, strain msn5, stronger effect = lower value 0.981 | locus YDR388W, stronger effect = lower value 0.977 | locus YDR392W, strain spt3, stronger effect = lower value 0.984 | locus YDR502C, strain sam2, stronger effect = lower value 0.98 | locus YEL003W, strain gim4, stronger effect = lower value 0.991 | locus YEL037C, strain rad23, stronger effect = lower value 0.965 | locus YEL061C, strain CIN8 (second series), stronger effect = lower value 0.986 | locus YEL061C, strain CIN8, stronger effect = lower value 1 | locus YER015W, strain faa2, stronger effect = lower value 0.99 | locus YER016W, strain bim1, stronger effect = lower value 0.988 | locus YER110C, stronger effect = lower value 0.972 | locus YER111C, strain swi4, stronger effect = lower value 0.973 | locus YER155C, strain BEM2 (second series), stronger effect = lower value 0.95 | locus YER155C, strain BEM2, stronger effect = lower value 0.996 | locus YER167W, strain BCK2, stronger effect = lower value 0.977 | locus YFR010W, strain ubp6, stronger effect = lower value 0.976 | locus YGL078C, strain dbp3, stronger effect = lower value 0.985 | locus YGL086W, strain mad1, stronger effect = lower value 0.997 | locus YGL167C, strain pmr1, stronger effect = lower value 0.976 | locus YGL173C, strain kem1, stronger effect = lower value 0.951 | locus YGL227W, strain vid30, stronger effect = lower value 0.97 | locus YGL240W, strain doc1, stronger effect = lower value 0.97 | locus YGL248W, strain PDE1, stronger effect = lower value 1.01 | locus YGL253W, strain hxk2, stronger effect = lower value 0.977 | locus YGR078C, strain PAC10, stronger effect = lower value 1.01 | locus YGR135W, strain pre9, stronger effect = lower value 0.979 | locus YGR229C, strain SMI1, stronger effect = lower value 0.982 | locus YGR252W, strain gcn5, stronger effect = lower value 1.03 | locus YHR013C, strain ard1, stronger effect = lower value 0.988 | locus YHR027C, strain rpn1, stronger effect = lower value 0.981 | locus YHR030C, strain SLT2, stronger effect = lower value 0.986 and 0.975 | locus YHR079C, strain IRE1 (second series), stronger effect = lower value 0.991 | locus YHR079C, strain IRE1, stronger effect = lower value 0.978 | locus YHR094C, strain hxt1, stronger effect = lower value 0.98 | locus YHR129C, strain ARP1, stronger effect = lower value 0.985 | locus YHR142W, strain chs7, stronger effect = lower value 0.969 | locus YHR200W, strain rpn10, stronger effect = lower value 0.993 | locus YIL066C, strain RNR3, stronger effect = lower value 0.982 | locus YIL073C, strain SPO22, stronger effect = lower value 0.87 | locus YIL125W, strain kgd1, stronger effect = lower value 0.994 | locus YIR030C, strain dcg1, stronger effect = lower value 0.997 | locus YJL092W, strain hpr5, stronger effect = lower value 0.982 | locus YJL095W, strain BCK1 (second series), stronger effect = lower value 0.963 | locus YJL095W, strain BCK1, stronger effect = lower value 1.03 and 0.977 | locus YJL115W, strain asf1, stronger effect = lower value 0.966 | locus YJL129C, strain trk1, stronger effect = lower value 0.969 | locus YJL134W, strain LCB3, stronger effect = lower value 0.986 | locus YJL154C, strain vps35, stronger effect = lower value 0.965 | locus YJL164C, strain tpk1, stronger effect = lower value 1 | locus YJL166W, strain qcr8, stronger effect = lower value 0.978 | locus YJL168C, strain set2, stronger effect = lower value 0.989 | locus YJL187C, strain SWE1 (second series), stronger effect = lower value 0.994 | locus YJL187C, strain SWE1, stronger effect = lower value 0.976 | locus YJR043C, strain POL32, stronger effect = lower value 0.982
